Measurements from the supplement of paper PMC8728848.
The entries come from a sample that favours the strongest signals as a whole.

Experiments:
Test in all cases: glycan array binding signal (z-score within array); higher = stronger binding
Settings in all cases: glycan notation: IUPAC condensed, linker removed
[1] = target: Fuc(a1-2)Gal(b1-3)GlcNAc(b1-2)Man(a1-3)[Fuc(a1-2)Gal(b1-3)GlcNAc(b1-2)Man(a1-6)]Man(b1-4)GlcNAc(b1-4)GlcNAc
Procedure, shortened: (§1)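 Negative Z-scores can be read as non-binding. The Z-score is calculated within each array and then averaged across arrays of one protein sequence at different concentrations or buffers and across linkers. Arrays, 3228 in all, were curated from the Consortium for Functional Glycomics database and kept only where the protein sequence was available.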

[2] = target: Fuc(a1-2)Gal(b1-3)GlcNAc(b1-3)GalNAc
Procedure, shortened: as §1

[3] = target: Fuc(a1-2)Gal(b1-4)GlcNAc(b1-2)[Fuc(a1-2)Gal(b1-4)GlcNAc(b1-4)]Man(a1-3)[Fuc(a1-2)Gal(b1-4)GlcNAc(b1-2)Man(a1-6)]Man(b1-4)GlcNAc(b1-4)GlcNAc
Procedure, shortened: as §1

[4] = target: Fuc(a1-2)Gal(b1-4)GlcNAc(b1-3)Gal(b1-4)GlcNAc(b1-3)Gal(b1-4)GlcNAc
Procedure, shortened: as §1

[5] = target: Fuc(a1-2)[Gal(a1-3)]Gal(b1-4)GlcNAc(b1-3)[Fuc(a1-2)[Gal(a1-3)]Gal(b1-4)GlcNAc(b1-6)]GalNAc
Procedure, shortened: as §1

[6] = target: Fuc(a1-2)[Gal(a1-3)]Gal(b1-4)[Fuc(a1-3)]GlcNAc
Procedure, shortened: as §1

[7] = target: Fuc(a1-2)[GalNAc(a1-3)]Gal(b1-4)GlcNAc(b1-2)Man(a1-3)[Fuc(a1-2)[GalNAc(a1-3)]Gal(b1-4)GlcNAc(b1-2)Man(a1-6)]Man(b1-4)GlcNAc(b1-4)GlcNAc
Procedure, shortened: as §1

[8] = target: Fuc(a1-3)[Gal(b1-4)]Glc6S
Procedure, shortened: as §1

[9] = target: Fuc(a1-3)[Gal(b1-4)]GlcNAc(b1-3)GalNAc
Procedure, shortened: as §1

Fuc(a1-4)GlcNAc = target: Fuc(a1-4)GlcNAc
Procedure, shortened: as §1

Gal(a1-3)Gal(b1-3)GlcNAc = target: Gal(a1-3)Gal(b1-3)GlcNAc
Procedure, shortened: as §1

[10] = target: Gal(a1-3)Gal(b1-4)[Fuc(a1-3)]GlcNAc
Procedure, shortened: as §1

[11] = target: Gal(b1-3)GalNAc(a1-3)[Fuc(a1-2)]Gal(b1-4)GlcNAc
Procedure, shortened: as §1

[12] = target: Gal(b1-3)GlcNAc(b1-2)Man(a1-3)[GlcNAc(b1-4)][Gal(b1-3)GlcNAc(b1-2)Man(a1-6)]Man(b1-4)GlcNAc(b1-4)GlcNAc
Procedure, shortened: as §1

[13] = target: Gal(b1-3)GlcNAc(b1-2)[Gal(b1-3)GlcNAc(b1-6)]Man(a1-6)[Gal(b1-3)GlcNAc(b1-2)Man(a1-3)]Man(b1-4)GlcNAc(b1-4)GlcNAc
Procedure, shortened: as §1

[14] = target: Gal(b1-3)GlcNAc(b1-3)Gal(b1-3)GlcNAc
Procedure, shortened: as §1

[15] = target: Gal(b1-3)GlcNAc(b1-3)Gal(b1-4)GlcNAc(b1-3)Gal(b1-4)GlcNAc(b1-2)[Gal(b1-3)GlcNAc(b1-3)Gal(b1-4)GlcNAc(b1-3)Gal(b1-4)GlcNAc(b1-6)]Man(a1-6)[Gal(b1-3)GlcNAc(b1-3)Gal(b1-4)GlcNAc(b1-3)Gal(b1-4)GlcNAc(b1-2)Man(a1-3)]Man(b1-4)GlcNAc(b1-4)[Fuc(a1-6)]GlcNAc
Procedure, shortened: as §1

[16] = target: Gal(b1-4)GlcNAc(b1-2)Man(a1-3)[Gal(b1-4)GlcNAc(b1-2)Man(a1-6)]Man(b1-4)GlcNAc(b1-4)GlcNAc
Procedure, shortened: as §1

[17] = target: Gal(b1-4)GlcNAc(b1-3)Gal(b1-4)GlcNAc(b1-3)Gal(b1-4)GlcNAc(b1-2)Man(a1-3)[Gal(b1-4)GlcNAc(b1-3)Gal(b1-4)GlcNAc(b1-3)Gal(b1-4)GlcNAc(b1-2)Man(a1-6)]Man(b1-4)GlcNAc(b1-4)GlcNAc
Procedure, shortened: as §1

[18] = target: Gal(b1-4)GlcNAc(b1-3)Gal(b1-4)GlcNAc(b1-3)Gal(b1-4)GlcNAc(b1-3)Gal(b1-4)GlcNAc(b1-3)Gal(b1-4)GlcNAc(b1-2)[Gal(b1-4)GlcNAc(b1-3)Gal(b1-4)GlcNAc(b1-3)Gal(b1-4)GlcNAc(b1-3)Gal(b1-4)GlcNAc(b1-3)Gal(b1-4)GlcNAc(b1-6)]Man(a1-6)[Gal(b1-4)GlcNAc(b1-3)Gal(b1-4)GlcNAc(b1-3)Gal(b1-4)GlcNAc(b1-3)Gal(b1-4)GlcNAc(b1-3)Gal(b1-4)GlcNAc(b1-2)Man(a1-3)]Man(b1-4)GlcNAc(b1-4)[Fuc(a1-6)]GlcNAc
Procedure, shortened: as §1

Gal3S(b1-4)Glc6S = target: Gal3S(b1-4)Glc6S
Procedure, shortened: as §1

Gal6S(b1-4)Glc = target: Gal6S(b1-4)Glc
Procedure, shortened: as §1

Gal6S(b1-4)GlcNAc = target: Gal6S(b1-4)GlcNAc
Procedure, shortened: as §1

[19] = target: GalNAc(b1-3)Gal(a1-4)Gal(b1-4)GlcNAc
Procedure, shortened: as §1

GalNAc(b1-3)GalNAc = target: GalNAc(b1-3)GalNAc
Procedure, shortened: as §1

[20] = target: GalNAc(b1-4)GlcNAc(b1-2)Man(a1-3)[GalNAc(b1-4)GlcNAc(b1-2)Man(a1-6)]Man(b1-4)GlcNAc(b1-4)GlcNAc
Procedure, shortened: as §1

GalNAc3S(b1-4)GlcNAc3S = target: GalNAc3S(b1-4)GlcNAc3S
Procedure, shortened: as §1

GlcA(b1-6)Gal = target: GlcA(b1-6)Gal
Procedure, shortened: as §1

[21] = target: GlcA3S(b1-3)Gal(b1-4)GlcNAc(b1-3)Gal(b1-4)Glc
Procedure, shortened: as §1

[22] = target: GlcNAc(b1-2)Man(a1-3)[GlcNAc(b1-2)Man(a1-6)]Man(b1-4)GlcNAc(b1-4)[Fuc(a1-6)]GlcNAc
Procedure, shortened: as §1

[23] = target: GlcNAc(b1-2)[GlcNAc(b1-4)]Man(a1-3)[GlcNAc(b1-4)][GlcNAc(b1-2)Man(a1-6)]Man(b1-4)GlcNAc(b1-4)GlcNAc
Procedure, shortened: as §1

GlcNAc(b1-3)Gal(b1-4)Glc = target: GlcNAc(b1-3)Gal(b1-4)Glc
Procedure, shortened: as §1

[24] = target: GlcNAc(b1-3)Gal(b1-4)GlcNAc(b1-6)[Gal(b1-3)]GalNAc
Procedure, shortened: as §1

[25] = target: GlcNAc(b1-4)GlcNAc(b1-4)GlcNAc(b1-4)GlcNAc(b1-4)GlcNAc(b1-4)GlcNAc
Procedure, shortened: as §1

Man(b1-4)GlcNAc = target: Man(b1-4)GlcNAc
Procedure, shortened: as §1

[26] = target: Neu5Ac(a2-3)Gal(b1-3)GalNAc
Procedure, shortened: as §1

Neu5Ac(a2-3)Gal(b1-4)Glc = target: Neu5Ac(a2-3)Gal(b1-4)Glc
Procedure, shortened: as §1

[27] = target: Neu5Ac(a2-3)Gal(b1-4)GlcNAc(b1-3)Gal(b1-3)GlcNAc
Procedure, shortened: as §1

[28] = target: Neu5Ac(a2-3)Gal(b1-4)[Fuc(a1-3)]GlcNAc
Procedure, shortened: as §1

[29] = target: Neu5Ac(a2-6)Gal(b1-4)GlcNAc(b1-3)Gal(b1-4)GlcNAc(b1-2)Man(a1-3)[Neu5Ac(a2-6)Gal(b1-4)GlcNAc(b1-3)Gal(b1-4)GlcNAc(b1-2)Man(a1-6)]GalNAc
Procedure, shortened: as §1

[30] = target: Neu5Ac(a2-8)Neu5Ac(a2-8)Neu5Ac
Procedure, shortened: as §1

[31] = target: Neu5Ac(a2-8)Neu5Gc(a2-3)Gal(b1-4)GlcNAc
Procedure, shortened: as §1

Neu5Gc(a2-6)GalNAc = target: Neu5Gc(a2-6)GalNAc
Procedure, shortened: as §1

B1: Sebin2 (Coprinopsis cinerea), A8PE78 (protein)
chain: MTTPFYAYCHNVQDDNTWRLGLVFANRSTADEWWRAISEATSSIPITKSITRVTPQYYTHDIRVWNMYNFFVDGNIKSISDKFRGRLFITLEYDRSGRGVSVFPPLHIVDHVSGNWYYIRSKTAPHLFWFYDETRNAIYASKEKRTRFKVSIRNPSPQTPKDAIMINSDDVVIHIKESLYVGVDSYLGHIIPTRAYRTFKFGELEGGAIAGIEVAENAEERCSSTFDGASLYFVGPDSSSPGEPWELV
B1 was tested, and the “glycan array binding signal (z-score)” value [1] was 0.911, the “glycan array binding signal (z-score)” value [2] was -0.146 and the “glycan array binding signal (z-score)” value [3] was 0.019. For the same binder, the “glycan array binding signal (z-score)” value [4] was -0.116, the “glycan array binding signal (z-score)” value [5] was 4.59 and the “glycan array binding signal (z-score)” value [6] was -0.033. For the same binder, the “glycan array binding signal (z-score)” value [7] was 0.273, the “glycan array binding signal (z-score)” value [8] was 1.49 and the “glycan array binding signal (z-score)” value [9] was 0.281. For the same binder, the “glycan array binding signal (z-score)” value (Fuc(a1-4)GlcNAc) was 4.58, the “glycan array binding signal (z-score)” value (Gal(a1-3)Gal(b1-3)GlcNAc) was 1.62 and the “glycan array binding signal (z-score)” value [10] was -0.524. For the same binder, the “glycan array binding signal (z-score)” value [11] was -0.521, the “glycan array binding signal (z-score)” value [12] was -0.222 and the “glycan array binding signal (z-score)” value [13] was 1.02. The “glycan array binding signal (z-score)” value [14] was -0.397, the “glycan array binding signal (z-score)” value [15] was 0.29 and the “glycan array binding signal (z-score)” value [16] was 0.112. For the same binder, the “glycan array binding signal (z-score)” value [17] was -0.131, the “glycan array binding signal (z-score)” value [18] was 0.421 and the “glycan array binding signal (z-score)” value (Gal3S(b1-4)Glc6S) was 0.515. For the same binder, the “glycan array binding signal (z-score)” value (Gal6S(b1-4)Glc) was -0.355, the “glycan array binding signal (z-score)” value (Gal6S(b1-4)GlcNAc) was -0.138 and the “glycan array binding signal (z-score)” value [19] was -0.059. The “glycan array binding signal (z-score)” value (GalNAc(b1-3)GalNAc) was -0.129, the “glycan array binding signal (z-score)” value [20] was -0.25 and the “glycan array binding signal (z-score)” value (GalNAc3S(b1-4)GlcNAc3S) was 0.462. The “glycan array binding signal (z-score)” value (GlcA(b1-6)Gal) was 1.12, the “glycan array binding signal (z-score)” value [21] was 1.64 and the “glycan array binding signal (z-score)” value [22] was -0.213. For the same binder, the “glycan array binding signal (z-score)” value [23] was 2.76, the “glycan array binding signal (z-score)” value (GlcNAc(b1-3)Gal(b1-4)Glc) was -0.04 and the “glycan array binding signal (z-score)” value [24] was -0.253. For the same binder, the “glycan array binding signal (z-score)” value [25] was -0.328, the “glycan array binding signal (z-score)” value (Man(b1-4)GlcNAc) was -0.209 and the “glycan array binding signal (z-score)” value [26] was 6.35. For the same binder, the “glycan array binding signal (z-score)” value (Neu5Ac(a2-3)Gal(b1-4)Glc) was 8.35, the “glycan array binding signal (z-score)” value [27] was 0.2 and the “glycan array binding signal (z-score)” value [28] was -0.437. The “glycan array binding signal (z-score)” value [29] was -0.35, the “glycan array binding signal (z-score)” value [30] was 0.72 and the “glycan array binding signal (z-score)” value [31] was -0.304. The “glycan array binding signal (z-score)” value (Neu5Gc(a2-6)GalNAc) was -0.242.
